# From PMC11062922 (Nature Chemical Biology, 2023)
# Where two headings read alike, the source gives them in different places.
# Key:
# Set-up in all cases: species or system human, MV4-11 + K-562 + COLO205 + SK-N-BE2 + OVCAR-8
# ACVR1B = settings: read-out: apparent Kd, compound concentrations: 100 nM and 1000 nM (sheet 'Samples'), n = 1
# ACVR1 = settings: read-out: apparent Kd, compound concentrations: 100 nM and 1000 nM (sheet 'Samples'), n = 1
# EPHA1 = settings: read-out: apparent Kd, compound concentrations: 100 nM and 1000 nM (sheet 'Samples'), n = 1
# FRK = settings: read-out: apparent Kd, compound concentrations: 100 nM and 1000 nM (sheet 'Samples'), n = 1
# SIK2 = settings: read-out: apparent Kd, compound concentrations: 100 nM and 1000 nM (sheet 'Samples'), n = 1
# TGFBR1 = settings: read-out: apparent Kd, compound concentrations: 100 nM and 1000 nM (sheet 'Samples'), n = 1
# ZAK = settings: read-out: apparent Kd, compound concentrations: 100 nM and 1000 nM (sheet 'Samples'), n = 1
# DDR1 = settings: read-out: apparent Kd, n = 1
# DYRK1A = settings: read-out: apparent Kd, compound concentrations: 100 nM and 1000 nM (sheet 'Samples'), n = 1
# CSK = settings: read-out: apparent Kd, compound concentrations: 100 nM and 1000 nM (sheet 'Samples'), n = 1
# FLT3 = settings: read-out: apparent Kd, n = 1
# GSK3A = settings: read-out: apparent Kd, compound concentrations: 100 nM and 1000 nM (sheet 'Samples'), n = 1
# AKT1 = settings: read-out: apparent Kd; compound concentrations: 100 nM and 1000 nM (sheet 'Samples'), CATDS: 3.7255828319427503E-2; n = 1
# AKT2 = settings: read-out: apparent Kd; compound concentrations: 100 nM and 1000 nM (sheet 'Samples'), CATDS: 4.5642212363568399E-2; n = 1
# RIOK2 = settings: read-out: apparent Kd, n = 1
# ACAD11 = settings: read-out: apparent Kd, n = 1
# GSK3B = settings: read-out: apparent Kd; compound concentrations: 100 nM and 1000 nM (sheet 'Samples'), CATDS: 7.3478066296280203E-2; n = 1
# LYN = settings: read-out: apparent Kd, compound concentrations: 100 nM and 1000 nM (sheet 'Samples'), n = 1
# SRC = settings: read-out: apparent Kd, compound concentrations: 100 nM and 1000 nM (sheet 'Samples'), n = 1
# EGFR = settings: read-out: apparent Kd, n = 1
# [1] = compound concentrations:100 nM and 1000 nM (sheet 'Samples')
structure (smiles),measurement,setting,value
Cl.Oc1cccc(Nc2ccnc3cc(-c4ccncc4)ccc23)c1 [GW494601A],potency estimated from few doses,ACVR1B; CATDS: 4.2820592961585899E-2,73.7 nM
same,potency estimated from few doses,ACVR1; CATDS: 4.3782572898148998E-2,69 nM
same,potency estimated from few doses,EPHA1; CATDS: 8.3232336419421196E-2,14.3 nM
same,potency estimated from few doses,FRK; CATDS: 2.21362656072501E-2,843 nM
same,potency estimated from few doses,SIK2; CATDS: 2.1329898966899598E-2,1020 nM
same,potency estimated from few doses,TGFBR1; CATDS: 2.26052406331183E-2,762 nM
same,potency estimated from few doses,ZAK; CATDS: 1.9718010562251101E-2,1580 nM
CCn1cc(-c2ccnc3[nH]c(-c4cccc(CN(C)C)c4)cc23)c(-c2ccc(NC(=O)N(C)C)cc2)n1 [GSK1070916],potency estimated from few doses,DDR1; [1],869 nM
O=C1N=C(NCC(CO)c2ccccc2)S/C1=C\c1ccc2ncccc2c1 (centres unmarked) [RO4582641-000],potency estimated from few doses,DYRK1A; CATDS: 9.2693691803080097E-2,353 nM
O=C1N=C(N[C@@H](CO)c2ccccc2)S/C1=C\c1ccc2ncccc2c1 [RO4554340-000],potency estimated from few doses,DYRK1A; CATDS: 0.16734351378465701,1030 nM
COc1cc(Nc2ccnc3cc(-c4ccncc4)ccc23)cc(OC)c1OC.Cl [GW494610A],potency estimated from few doses,ACVR1B; CATDS: 6.2055393770244598E-2,76.5 nM
same,potency estimated from few doses,ACVR1; CATDS: 8.6839126385756693E-2,38.3 nM
same,potency estimated from few doses,CSK; CATDS: 2.2928225838280001E-2,1390 nM
same,potency estimated from few doses,EPHA1; CATDS: 0.10844818822907799,25.4 nM
same,potency estimated from few doses,SIK2; CATDS: 2.3854628716910201E-2,1170 nM
same,potency estimated from few doses,TGFBR1; CATDS: 2.6595956704932502E-2,765 nM
O=C1N=C(NCCc2cccc(F)c2)S/C1=C\c1ccc2ncccc2c1 [RO4508344-000],potency estimated from few doses,DYRK1A; CATDS: 0.105735187935075,750 nM
same,potency estimated from few doses,"FLT3; compound concentrations: 100 nM and 1000 nM (sheet 'Samples'), CATDS: 0.14042863340460501",431 nM
O=C1N=C(NCc2ccccc2)S/C1=C\c1ccc2ncccc2c1 [RO4442080-000],potency estimated from few doses,DYRK1A; CATDS: 9.0282965342826302E-2,1320 nM
NC1=NC(=O)/C(=C/c2ccc3ncccc3c2)S1 [RO4569139-000],potency estimated from few doses,DYRK1A; CATDS: 0.43183776325706602,39.3 nM
Cl.O=C1N=C(NCc2ccccn2)S/C1=C\c1ccc2ncccc2c1 [RO4874953-001],potency estimated from few doses,DYRK1A; CATDS: 0.10050944146971801,893 nM
same,potency estimated from few doses,GSK3A; CATDS: 8.1690756727002906E-2,1370 nM
COc1ccc(Nc2nccc(N3CCC(NC(=O)Nc4ccc5c(c4)OCO5)C3)n2)cc1 (centres unmarked) [GSK1379745A],potency estimated from few doses,AKT1,1760 nM
same,potency estimated from few doses,AKT2,1150 nM
same,potency estimated from few doses,"RIOK2; compound concentrations: 100 nM and 1000 nM (sheet 'Samples'), CATDS: 4.3222091528321002E-2",1280 nM
COc1cccc(-n2ncc3c(N/N=C/c4ccc(C(=O)NCCN(C)C)cc4)ncnc32)c1.Cl [GW784307A],potency estimated from few doses,"ACAD11; compound concentrations: 100 nM and 1000 nM (sheet 'Samples'), CATDS: 2.6823851715364801E-2",1620 nM
same,potency estimated from few doses,ACVR1B; CATDS: 4.53928679778344E-2,315 nM
same,potency estimated from few doses,ACVR1; CATDS: 0.29663347499665699,12.6 nM
same,potency estimated from few doses,GSK3A; CATDS: 8.2277419546057398E-2,89 nM
same,potency estimated from few doses,GSK3B,110 nM
same,potency estimated from few doses,TGFBR1; CATDS: 3.91809843911003E-2,460 nM
same,potency estimated from few doses,ZAK; CATDS: 3.20798372195591E-2,834 nM
Cc1ccc(O)cc1Nc1ccnc2cc(-c3ccc(CN4CCCCC4)o3)ccc12 [GW557777X],potency estimated from few doses,ACVR1B; CATDS: 2.3041961266034101E-2,60.3 nM
same,potency estimated from few doses,ACVR1; CATDS: 2.9506962076646302E-2,25.6 nM
same,potency estimated from few doses,CSK; CATDS: 1.5702412967624198E-2,358 nM
same,potency estimated from few doses,"DDR1; compound concentrations: 100 nM and 1000 nM (sheet 'Samples'), CATDS: 1.3388843859825601E-2",1100 nM
same,potency estimated from few doses,FRK; CATDS: 4.1928462897336198E-2,9.28 nM
same,potency estimated from few doses,LYN; CATDS: 1.9191353458574801E-2,128 nM
same,potency estimated from few doses,SIK2; CATDS: 1.7387307110144301E-2,205 nM
same,potency estimated from few doses,SRC; CATDS: 2.30493923024673E-2,60.3 nM
same,potency estimated from few doses,TGFBR1; CATDS: 1.55635860325104E-2,377 nM
same,potency estimated from few doses,ZAK; CATDS: 1.4248568360294899E-2,672 nM
CNC1=NC(=O)/C(=C/c2ccc3ncccc3c2)S1 [RO4595949-000],potency estimated from few doses,DYRK1A; CATDS: 0.10780330705145599,209 nM
NC(=O)c1cccc(Nc2nccc(Nc3cccc4[nH]ncc34)n2)c1 [GW782612X],potency estimated from few doses,ACVR1B; CATDS: 5.6390113546044701E-2,401 nM
same,potency estimated from few doses,ACVR1; CATDS: 0.10376431199902,122 nM
same,potency estimated from few doses,FRK; CATDS: 5.5821190853221701E-2,411 nM
same,potency estimated from few doses,TGFBR1; CATDS: 5.60805138513292E-2,406 nM
O=C1N=C(NCCc2ccccc2F)S/C1=C\c1ccc2ncccc2c1 [RO4498483-000],potency estimated from few doses,DYRK1A; CATDS: 8.8096211342070505E-2,883 nM
same,potency estimated from few doses,"FLT3; compound concentrations: 100 nM and 1000 nM (sheet 'Samples'), CATDS: 7.3322298638159894E-2",1520 nM
CS(=O)(=O)Cc1ccc(Nc2nccc(-c3c(-c4cccc(NC(=O)C5CCCCC5)c4)nn4ncccc34)n2)cc1 [GSK350559A],potency estimated from few doses,DDR1; [1],401 nM
same,potency estimated from few doses,EGFR; [1],1890 nM
same,potency estimated from few doses,FLT3; [1],660 nM
COc1ccccc1CNC1=NC(=O)/C(=C/c2ccc3ncccc3c2)S1 [RO4503315-000],potency estimated from few doses,DYRK1A; CATDS: 8.6327639243549595E-2,596 nM
CNC(=O)c1ccccc1Nc1nc(Nc2cccc(CS(C)(=O)=O)c2)ncc1C.O=CO [GSK1520489A],potency estimated from few doses,ACVR1B; CATDS: 1.2545717700139699E-2,511 nM
same,potency estimated from few doses,"DDR1; compound concentrations: 100 nM and 1000 nM (sheet 'Samples'), CATDS: 1.3625362720769099E-2",389 nM
same,potency estimated from few doses,"EGFR; compound concentrations: 100 nM and 1000 nM (sheet 'Samples'), CATDS: 1.37119506592154E-2",382 nM
same,potency estimated from few doses,EPHA1; CATDS: 4.9501189051371401E-2,23.8 nM
same,potency estimated from few doses,"FLT3; compound concentrations: 100 nM and 1000 nM (sheet 'Samples'), CATDS: 1.2283454590930699E-2",550 nM
same,potency estimated from few doses,FRK; CATDS: 1.0457896251618699E-2,1050 nM
same,potency estimated from few doses,LYN; CATDS: 1.17680848685595E-2,643 nM
same,potency estimated from few doses,SIK2; CATDS: 1.1089332631068699E-2,813 nM
same,potency estimated from few doses,SRC; CATDS: 1.1920002971419799E-2,613 nM
same,potency estimated from few doses,TGFBR1; CATDS: 9.4696036955239198E-3,1790 nM
O=S(=O)(c1ccc(-c2ccnc3[nH]ccc23)cc1)N1CCCC1 [GSK846226A],potency estimated from few doses,ACAD11; [1],693 nM
same,potency estimated from few doses,RIOK2; [1],2220 nM
CN1CCN(Cc2ccc(NC(=O)Nc3ccc(N(C)c4ccnc(Nc5ccc(CS(C)(=O)=O)cc5)n4)cc3)cc2)CC1.Cl [GW827654A],potency estimated from few doses,"DDR1; compound concentrations: 100 nM and 1000 nM (sheet 'Samples'), CATDS: 9.0540797508364801E-2",147 nM
same,potency estimated from few doses,"FLT3; compound concentrations: 100 nM and 1000 nM (sheet 'Samples'), CATDS: 0.105116266606525",112 nM
CN1CCN(Cc2ccc(-c3ccc4c(Nc5ccc(Oc6ccccn6)cc5)ccnc4c3)o2)CC1 [GW567140X],potency estimated from few doses,"EGFR; compound concentrations: 100 nM and 1000 nM (sheet 'Samples'), CATDS: 3.6910458353503803E-2",1180 nM
same,potency estimated from few doses,EPHA1; CATDS: 4.2699834629257603E-2,760 nM
same,potency estimated from few doses,"FLT3; compound concentrations: 100 nM and 1000 nM (sheet 'Samples'), CATDS: 5.7646545219248203E-2",368 nM
same,potency estimated from few doses,FRK; CATDS: 3.6217931786021701E-2,1260 nM
same,potency estimated from few doses,LYN; CATDS: 3.5611600643533602E-2,1330 nM
same,potency estimated from few doses,SRC; CATDS: 4.7577990075445997E-2,573 nM
N#Cc1cnc2cc(-c3cnc(CNCCN4CCOCC4)s3)ccc2c1Nc1ccc(Oc2ccccc2)cc1 [GW664114X],potency estimated from few doses,CSK; CATDS: 6.7492290868603394E-2,448 nM
same,potency estimated from few doses,"EGFR; compound concentrations: 100 nM and 1000 nM (sheet 'Samples'), CATDS: 4.1929469071091803E-2",2090 nM
same,potency estimated from few doses,LYN; CATDS: 6.1309680787230501E-2,562 nM
same,potency estimated from few doses,SRC; CATDS: 8.2949353782893101E-2,293 nM
